Consider 4 compounds from PubChem BioAssay (NCATS).

Experiment [1] has as its target Cytochrome P450 3A4 (Homo sapiens) (UniProt P08684). Briefly: qHTS Assay for Inhibitors and Substrates of Cytochrome P450 3A4 (AID 884). Note: nearly all actives have a fitted effect of over 50% in size. Note: potency is the fitted concentration of half-maximal effect. In outline: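 Luminescent readout of luciferin produced by CYP3A4 (20 nM) dealkylation of Luciferin-PPXE, 25 uM (its KM). NADPH-driven reaction ran 60 min at RT after 10 min compound preincubation; data scaled to 57 uM ketoconazole as 100% inhibition.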

Experiment [2] has the same target. The experiment is described as follows: qHTS Assay for Activators of Cytochrome P450 3A4 (AID 885). Note: nearly all actives have a fitted effect of over 65% in size. The essentials:
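Activators are scored by enhanced luminescence from CYP3A4 conversion of luciferin-PPXE (25uM, equal to KM) to luciferin, after 60 min at RT with an NADPH-regenerating system.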

Experiment [3] can be described thus: Confirmation and Secondary Assay for Modulators of Hemoglobin Beta Chain Splicing at IVS2 654 locus (AID 910).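 Note: HeLa cells stably carrying EGFP split by mutant beta-globin IVS2-654 intron; per-well total GFP intensity by laser scanning cytometry after 2-day treatment; % of control where 0% means no effect.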 The essentials:
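Readout: per-well total peak green fluorescence (488 nm ex, 500–520 nm em) from objects 5–250 µm, reflecting correct splicing of an EGFP-654 reporter. Compounds were applied for 2 days at 37 °C to overnight-plated HeLa EGFP-654 cells; controls were DMSO and 500 nM IVS2-654 PNA.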

The nature of experiment [4]: Confirmation and Secondary Assay for Modulators of Hemoglobin Beta Chain Splicing at IVS2 705 locus (AID 930).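 Note: HeLa cells stably expressing the EGFP-705 splicing reporter; % of control where 0% means no effect.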 The essentials:
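HeLa cells stably carrying EGFP interrupted by mutant beta-globin IVS2-705 intron (CMV-driven) were seeded at 500 cells/well, treated next day with compound for 2 days at 37C; corrected splicing restores EGFP, read as total peak GFP intensity per well.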

Experiment [5] can be described thus: qHTS Assay for Lipid Storage Modulators (AID 1519; calls by dose curve). The note with it: Drosophila S3 cells, BODIPY lipid droplet/cell ratio, laser cytometry, cells loaded with oleic acid; for activity change, negative = inhibition: at 57.5 µM (top of the series). The essentials: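 Cells seeded at 5,000 per well were treated with compounds over a concentration series and loaded with oleic acid (400 uM, as added). Lipid droplet fluorescence (488 nm excitation, 500-530 nm channel) was read by laser-scanning cytometry and normalized to 20 uM Triacsin C.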

The target of experiment [6] is Ubiquitin carboxyl-terminal hydrolase 1 (Homo sapiens) (UniProt O94782). Briefly: Inhibitors of USP1/UAF1: Pilot qHTS (AID 504865).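 Note: rhodamine fluorescence freed from ubiquitin-rhodamine substrate followed over time; top concentration of the series differs between compounds; % is set by controls: 0 for no effect and ±100 for the full control effect; nearly all actives have a fitted effect of over 35% in size.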 The essentials:
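In 50mM HEPES pH 7.8 containing 0.5mM EDTA, 1mM TCEP, 0.1 mg/ml BSA and 0.01% Tween-20, 1nM USP1/UAF1 is exposed to compound for 15 min, then Ub-Rho (150nM final) is added and fluorescence is read over time.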

Experiment [7] has as its target DNA dC->dU-editing enzyme APOBEC-3G (Homo sapiens) (UniProt Q9HC16). Briefly: qHTS for inhibitors of Vif-A3G interactions: Validation (AID 588379). Note: 0% is about no effect. In outline:
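Yellow fluorescence (Ex 488, Em 500-530) of Vif-coexpressing HeLa A3G-eYFP cells, scanned by Acumen cytometer, reports blocked A3G degradation. Cells plated at 700/well overnight at 37 deg C before compound addition, then a further overnight compound incubation at 37 deg C.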

Experiment [8] has as its target Estrogen receptor (Homo sapiens) (UniProt P03372). Briefly: qHTS assay for small molecule antagonists of estrogen receptor alpha signaling (AID 588513; active = well fitted curve in the direction sought with a large enough effect in the signal ratio, with a control signal flat, not every such curve was filed as active; the % refers to the signal ratio; note: % is set by controls: 0 for no effect and ±100 for the full control effect). The essentials:
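Fluorescence from CCF4 substrate after 2 h at room temperature gave reporter activity; cells had been exposed to compound and 0.5nM 17-beta-estradiol for 18 h at 37 C. Hill-equation fitting yielded IC50 and maximal response.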

For experiment [9] the target is unchanged. Briefly: qHTS assay for small molecule agonists of estrogen receptor alpha signaling (AID 588514; calls by dose curve;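 note: 0% = vehicle only and 100% = reference agonist; nearly all actives have a fitted effect of over 70% in size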). In outline: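 EC50 and efficacy came from Hill fits of beta-lactamase reporter signal (CCF4 dye, 2 h at room temperature) scaled between DMSO and 20 nM 17-beta-estradiol. Agonist mode: HEK293 ER-alpha-UAS-bla cells in charcoal/dextran-stripped serum medium, 18 h compound exposure at 37 C.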

Experiment [10] in a line: qHTS assay for small molecule antagonists of peroxisome proliferator-activated receptor delta signaling (AID 588535; active = well fitted inhibition curve with a large enough effect in the signal ratio, with a control signal flat, not every such curve was filed as active; the % refers to the signal ratio;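 for max response: cells co-treated with a PPAR-delta agonist as stimulator during compound exposure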). The note with it: HEK293T PPARd-UAS-bla, beta-lactamase FRET ratio, 18 h; 460 nm channel. The essentials: (§1)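 Titrations were run on PPAR-delta-UAS-bla HEK293T cells in charcoal/dextran-stripped serum, incubated 18 h at 37 C. CCF4 fluorescence (460/530 nm) after 2 h RT; Hill equation yields IC50 and maximal response.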

Experiment [11] addresses Peroxisome proliferator-activated receptor delta (Homo sapiens) (UniProt Q03181). Described as above. In outline: as §1
The target in experiment [12] is Peroxisome proliferator-activated receptor gamma (Homo sapiens) (UniProt P37231). Briefly: qHTS assay for small molecule agonists of peroxisome proliferator-activated receptor gamma signaling (AID 588536; active = well fitted curve in the direction sought with a large enough effect in the signal ratio, with a control signal flat, not every such curve was filed as active; the % refers to the signal ratio;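 note: 0% = DMSO basal wells and 100% = rosiglitazone at 2 µM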). In outline: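 Beta-lactamase reporter read-out: CCF4 fluorescence (ex 405, em 460/530 nm) after 2 h at RT. HEK293 GeneBLAzer cells were treated for 16 h at 37 C. Hill fits gave EC50 and efficacy versus 2 uM rosiglitazone (100%) and DMSO (0%).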
Peroxisome proliferator-activated receptor gamma (Homo sapiens), sequence (P37231 whole entry, looked up): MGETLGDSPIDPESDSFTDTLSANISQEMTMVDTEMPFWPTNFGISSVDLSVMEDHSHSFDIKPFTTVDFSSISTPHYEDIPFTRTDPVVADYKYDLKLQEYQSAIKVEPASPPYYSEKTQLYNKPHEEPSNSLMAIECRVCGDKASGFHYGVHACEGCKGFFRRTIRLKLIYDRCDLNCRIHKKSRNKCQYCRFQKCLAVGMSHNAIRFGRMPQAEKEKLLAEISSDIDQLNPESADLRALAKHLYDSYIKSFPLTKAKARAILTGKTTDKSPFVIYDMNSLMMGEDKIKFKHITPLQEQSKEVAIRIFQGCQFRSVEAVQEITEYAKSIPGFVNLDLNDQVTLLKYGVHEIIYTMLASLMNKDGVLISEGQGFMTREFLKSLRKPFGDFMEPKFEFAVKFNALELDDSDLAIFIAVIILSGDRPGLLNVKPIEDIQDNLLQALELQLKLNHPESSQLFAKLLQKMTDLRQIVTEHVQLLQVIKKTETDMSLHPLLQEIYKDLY

The target is the same in experiment [13]. Briefly: qHTS assay for small molecule antagonists of peroxisome proliferator-activated receptor gamma signaling (AID 588537; active = well fitted inhibition curve with a large enough effect in the signal ratio, with a control signal flat, not every such curve was filed as active; the % refers to the signal ratio;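 note: reporter cells co-stimulated with 50 nM rosiglitazone agonist during compound treatment; % of control where 0% means no effect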). In outline: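 Antagonist-mode β-lactamase reporter screen run as a titration series. HEK293 PPARγ-UAS-bla cells are stimulated with rosiglitazone (50 nM final) for 16 h, then CCF4 is read at 460/530 nm. Data are scaled between DMSO and rosiglitazone and fitted to the Hill equation.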

Experiment [14] addresses Vitamin D3 receptor (Homo sapiens) (UniProt P11473). The experiment is described as follows: qHTS assay for small molecule antagonists of vitamin D receptor signaling (AID 588541; calls by dose curve;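 note: receptor activated by calcitriol during compound treatment; % is set by controls: 0 for no effect and ±100 for the full control effect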). In outline:
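Antagonist-mode beta-lactamase reporter assay: HEK293T VDR-UAS-bla cells were exposed to titrated compound alongside 1-alpha,25-dihydroxyvitamin D3 at 3 nM final for 16 h. Values were normalized to the 50 nM agonist control and DMSO basal, with IC50 and efficacy from Hill equation fits.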

The target is the same in experiment [15]. Briefly: qHTS assay for small molecule agonists of vitamin D receptor signaling (AID 588543; calls by dose curve;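 note: 0% = DMSO basal and 100% = reference agonist control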). The essentials: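 Reporter cells (HEK293T, VDR-UAS-bla) were seeded in medium with 2% charcoal-stripped serum and incubated 5 h, then compounds in concentration series were added for 16 h at 37 °C. Stimulation was scaled between DMSO basal and 50 nM 1α,25-dihydroxyvitamin D3.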

Experiment [16] can be described thus: qHTS assay for small molecule agonists of retinoid X receptor alpha signaling (AID 588544; calls by dose curve;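 for activation: 0% = DMSO basal wells and 100% = reference agonist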). The note with it: HEK293T RXRa-UAS-bla, beta-lactamase reporter, 18 h; 530 nm emission.
Experiment [17] addresses Retinoic acid receptor RXR-alpha (Homo sapiens) (UniProt P19793). The description is as above.
A short description of experiment [18]: qHTS assay for small molecule antagonists of retinoid X receptor alpha signaling (AID 588546; active = well fitted inhibition curve with a large enough effect in the signal ratio, with a control signal flat, not every such curve was filed as active; the % refers to the signal ratio;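 note: cells stimulated with 9-cis-retinoic acid as agonist; % is set by controls: 0 for no effect and ±100 for the full control effect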). The note with it: HEK293T RXRa-UAS-bla, beta-lactamase ratio, antagonist mode; measured here: W530 green channel, cytotoxicity proxy. The essentials:
(§2)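 Beta-lactamase reporter inhibition, read as CCF4 fluorescence ratio (ex 405, em 460/530 nm) after 2 h at RT. HEK293T UAS-bla cells, 2500/well, were stimulated with 9-cis-RA at 500 or 100 nM final alongside test compound for 18 h at 37 C.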

In experiment [19] the target is Retinoic acid receptor RXR-alpha (Homo sapiens) (UniProt P19793). The description is as above. The note with it: HEK293T RXRa-UAS-bla, beta-lactamase ratio, antagonist mode. In outline:
as §2

The target in experiment [20] is Thyroid hormone receptor beta (Homo sapiens) (UniProt P10828). The experiment is described as follows: qHTS assay for small molecule antagonists of thyroid hormone receptor beta signaling (AID 588547; active = well fitted inhibition curve with a large enough effect in the signal ratio, with a control signal flat, not every such curve was filed as active; the % refers to the signal ratio;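 note: cells stimulated with 0.4 nM T3 agonist during compound exposure; % is set by controls: 0 for no effect and ±100 for the full control effect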). The note with it: TR-UAS-bla HEK293, beta-lactamase ratio, antagonist mode, 18 h. In outline:
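Inhibition of T3-driven (0.4nM final) beta-lactamase reporter activity was measured over 0.59 nM to 92 uM compound after 18 h at 37 C. The cells were GripTite HEK293 TR-UAS-bla in charcoal/dextran-stripped serum, with CCF4 ratio read-out and IC50 from Hill fits.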

Experiment [21] is described as follows: qHTS assay for small molecule agonists of the antioxidant response element (ARE) signaling pathway (AID 651741; active = well fitted activation curve with a large enough effect in the signal ratio; the % refers to the signal ratio; note: % of control where 0% means no effect). The essentials: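 Beta-lactamase reporter under ARE control in HepG2 cells, 2,000 per well, was induced by 16 h compound treatment at 37 C. Read-out was fluorescence from LiveBLAzer B/G FRET substrate after 2 h at room temperature.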
Experiment [22] in a line: qHTS assay for environmental chemicals that activate the Aryl hydrocarbon Receptor (AhR) signaling pathway (AID 651777). Note: % of control where 0% means no effect; nearly all actives have a fitted effect of over 15% in size. The following applies: 1A2-DRE human hepatoma cells, luciferase, 24 h; stronger effect = higher value. In outline: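 Human hepatoma 1A2-DRE cells, stably carrying a dioxin response element and CYP1A2 promoter driving luciferase, were exposed to compounds for 24 hr at 37 C and 5% CO2. Luciferase signal was then read after 30 min One-Glo at room temperature.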

The target of experiment [23] is Peroxisome proliferator-activated receptor alpha (Homo sapiens) (UniProt Q07869). The experiment is described as follows: qHTS assay for small molecule agonists of the peroxisome proliferator-activated receptor alpha (PPARalpha) signaling pathway (AID 651778). Note: % of control where 0% means no effect. The note with it: PathHunter PPARalpha complementation, chemiluminescence, 6 h; stronger effect = higher value. The essentials:
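Chemiluminescence from complemented enzyme reported PPARalpha activation in cells after 6 hr of compound treatment at 37 C. The detection reagent was incubated for 60 min at room temperature, and compounds were scored as agonists.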

Experiment [24] is described as follows: qHTS assay for small molecule agonists of the antioxidant response element (ARE) signaling pathway measured by Nrf2-dependant transcriptional activity (AID 720636; active = well fitted curve in the direction sought with a large enough effect in the repeat runs; an effect the other way counts as inactive or inconclusive; note: % of control where 0% means no effect). The essentials: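 ARE-luc HepG2 cells carrying an Nrf2-responsive luciferase reporter were plated in medium with 1% dialyzed FBS, left 6 hr at 37 C to attach, then exposed to compound for 16 hr. Luciferase luminescence was read after ONE-Glo addition.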

Experiment [25] is described as follows: qHTS assay for small molecule agonists of the antioxidant response element (ARE) signaling pathway measured by Nrf2-dependant transcriptional activity - cell viability counter screen (AID 720653; active = well fitted curve in the direction sought with a large enough effect in the repeat runs; an effect the other way counts as inactive or inconclusive; note: % is set by controls: 0 for no effect and ±100 for the full control effect). The note with it: ARE-bla HepG2 viability, CellTiter-Glo ATP luminescence, 16 h; stronger effect = lower value. The essentials:
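Cytotoxicity counter screen: intracellular ATP quantified by CellTiter-Glo luminescence in the same ARE-bla HepG2 plates, after 16 h compound exposure and a 2 h beta-lactamase substrate step.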

The nature of experiment [26]: qHTS assay for cell viability of HEK293 cells (AID 743288). Note: % is set by controls: 0 for no effect and ±100 for the full control effect; nearly all actives have a fitted effect of over 50% in size. The note with it: ATP luminescence (CellTiter-Glo), 18 h, stronger effect = lower value. The essentials: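 Viable-cell counts were inferred from luciferase-based ATP content in HEK293 cells seeded at 2,000/well, pre-incubated ≥5 h, then dosed with DMSO-solubilised compounds for 18 h at 37 C.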
The nature of experiment [27]: qHTS assay for cell viability of the p53RE-bla HCT-116 cell line (AID 743292). Note: % is set by controls: 0 for no effect and ±100 for the full control effect; nearly all actives have a fitted effect of over 55% in size. The essentials: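 CellSensor p53RE-bla HCT-116 cells, 4,000/well, preincubated 5 h at 37 C, then exposed to compounds in DMSO for 16 h at 37 C. Viability read as CellTiter-Glo luminescence (intracellular ATP) after 30 min at room temperature.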
Where [28] appears, read: measured here: cell count channel max response.
Setting [29] is: measured here: lipid channel max response.

Inconclusive results are not listed. Activity calls are given as the source filed them. Unless noted, calls come from the whole dose curve; as a rule, active = well fitted curve in the direction sought with a large enough effect; inconclusive = small, poorly fitted or top-dose-only effect, or another doubt; inactive = no such curve, though single readings can be large; an effect the other way counts as inactive or inconclusive.

Ubiquitin carboxyl-terminal hydrolase 1 (Homo sapiens), sequence (O94782 whole entry, looked up): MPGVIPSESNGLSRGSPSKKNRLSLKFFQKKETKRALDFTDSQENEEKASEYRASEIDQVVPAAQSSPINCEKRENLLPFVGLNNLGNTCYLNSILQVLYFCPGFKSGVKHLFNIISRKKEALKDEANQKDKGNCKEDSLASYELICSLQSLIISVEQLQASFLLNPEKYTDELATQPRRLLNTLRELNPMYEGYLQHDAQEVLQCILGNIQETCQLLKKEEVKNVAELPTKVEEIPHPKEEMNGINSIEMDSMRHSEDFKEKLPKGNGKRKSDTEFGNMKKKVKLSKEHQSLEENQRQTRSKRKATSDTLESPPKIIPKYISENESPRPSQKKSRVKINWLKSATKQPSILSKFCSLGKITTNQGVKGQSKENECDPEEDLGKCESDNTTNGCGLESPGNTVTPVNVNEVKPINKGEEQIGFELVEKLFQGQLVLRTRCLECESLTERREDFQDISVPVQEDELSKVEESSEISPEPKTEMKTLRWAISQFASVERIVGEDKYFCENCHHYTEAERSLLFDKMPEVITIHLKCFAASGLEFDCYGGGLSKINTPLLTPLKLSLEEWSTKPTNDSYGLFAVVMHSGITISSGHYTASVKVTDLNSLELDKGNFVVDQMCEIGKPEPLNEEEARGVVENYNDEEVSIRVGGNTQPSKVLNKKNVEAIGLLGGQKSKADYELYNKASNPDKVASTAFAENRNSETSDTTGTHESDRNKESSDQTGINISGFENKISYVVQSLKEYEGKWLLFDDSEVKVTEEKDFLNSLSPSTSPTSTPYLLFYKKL
Cytochrome P450 3A4 (Homo sapiens), sequence (P08684 whole entry, looked up): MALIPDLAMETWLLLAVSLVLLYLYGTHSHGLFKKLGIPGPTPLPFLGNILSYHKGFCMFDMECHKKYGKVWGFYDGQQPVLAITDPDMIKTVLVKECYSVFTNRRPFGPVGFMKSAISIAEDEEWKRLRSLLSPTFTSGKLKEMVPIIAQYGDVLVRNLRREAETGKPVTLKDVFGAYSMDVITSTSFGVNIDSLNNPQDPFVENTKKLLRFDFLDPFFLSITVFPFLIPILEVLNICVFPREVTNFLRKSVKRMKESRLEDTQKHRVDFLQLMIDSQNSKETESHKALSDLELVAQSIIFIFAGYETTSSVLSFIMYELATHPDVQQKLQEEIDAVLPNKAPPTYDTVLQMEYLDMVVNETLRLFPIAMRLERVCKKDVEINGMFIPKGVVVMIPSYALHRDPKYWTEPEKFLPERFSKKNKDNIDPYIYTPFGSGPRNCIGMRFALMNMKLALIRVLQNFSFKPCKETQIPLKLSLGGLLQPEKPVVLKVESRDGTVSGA
DNA dC->dU-editing enzyme APOBEC-3G (Homo sapiens), sequence (Q9HC16 whole entry, looked up): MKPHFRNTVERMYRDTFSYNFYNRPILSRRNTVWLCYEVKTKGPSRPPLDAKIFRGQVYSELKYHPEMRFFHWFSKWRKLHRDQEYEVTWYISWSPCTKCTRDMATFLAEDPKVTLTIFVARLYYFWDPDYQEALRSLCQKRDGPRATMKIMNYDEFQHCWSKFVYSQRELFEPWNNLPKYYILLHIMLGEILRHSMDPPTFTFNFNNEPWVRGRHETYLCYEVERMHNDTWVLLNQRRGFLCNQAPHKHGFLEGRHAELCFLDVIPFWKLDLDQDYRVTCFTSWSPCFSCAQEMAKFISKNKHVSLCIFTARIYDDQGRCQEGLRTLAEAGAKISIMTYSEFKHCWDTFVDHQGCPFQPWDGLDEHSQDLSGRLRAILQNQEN
Retinoic acid receptor RXR-alpha (Homo sapiens), sequence (P19793 whole entry, looked up): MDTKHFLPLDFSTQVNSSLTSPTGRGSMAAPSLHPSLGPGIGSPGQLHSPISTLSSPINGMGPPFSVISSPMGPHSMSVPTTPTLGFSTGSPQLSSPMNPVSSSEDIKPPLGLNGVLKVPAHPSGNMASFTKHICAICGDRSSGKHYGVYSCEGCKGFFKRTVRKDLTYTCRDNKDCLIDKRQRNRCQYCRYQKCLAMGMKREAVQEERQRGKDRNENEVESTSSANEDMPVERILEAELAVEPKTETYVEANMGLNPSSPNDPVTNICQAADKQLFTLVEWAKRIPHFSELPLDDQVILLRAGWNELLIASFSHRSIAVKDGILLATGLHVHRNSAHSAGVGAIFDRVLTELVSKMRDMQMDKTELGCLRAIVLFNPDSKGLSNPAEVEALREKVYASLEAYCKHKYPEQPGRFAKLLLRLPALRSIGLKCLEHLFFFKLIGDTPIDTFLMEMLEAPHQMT
Estrogen receptor (Homo sapiens), sequence (P03372 whole entry, looked up): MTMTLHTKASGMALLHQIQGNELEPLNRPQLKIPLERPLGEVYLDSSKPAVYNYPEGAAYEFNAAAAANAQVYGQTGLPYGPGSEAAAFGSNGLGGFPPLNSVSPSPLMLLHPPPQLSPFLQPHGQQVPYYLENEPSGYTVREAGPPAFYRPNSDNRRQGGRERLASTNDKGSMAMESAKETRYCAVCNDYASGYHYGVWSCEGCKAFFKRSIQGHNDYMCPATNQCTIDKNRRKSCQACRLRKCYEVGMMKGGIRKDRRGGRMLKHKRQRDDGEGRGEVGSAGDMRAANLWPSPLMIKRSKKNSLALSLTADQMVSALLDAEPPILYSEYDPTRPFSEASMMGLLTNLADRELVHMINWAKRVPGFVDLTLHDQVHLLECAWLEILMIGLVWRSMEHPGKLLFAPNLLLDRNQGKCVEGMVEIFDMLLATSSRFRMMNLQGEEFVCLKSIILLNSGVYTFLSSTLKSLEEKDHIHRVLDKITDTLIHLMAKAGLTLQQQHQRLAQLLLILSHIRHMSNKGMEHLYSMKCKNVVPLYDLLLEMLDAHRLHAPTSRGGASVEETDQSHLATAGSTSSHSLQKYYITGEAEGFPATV
Vitamin D3 receptor (Homo sapiens), sequence (P11473 whole entry, looked up): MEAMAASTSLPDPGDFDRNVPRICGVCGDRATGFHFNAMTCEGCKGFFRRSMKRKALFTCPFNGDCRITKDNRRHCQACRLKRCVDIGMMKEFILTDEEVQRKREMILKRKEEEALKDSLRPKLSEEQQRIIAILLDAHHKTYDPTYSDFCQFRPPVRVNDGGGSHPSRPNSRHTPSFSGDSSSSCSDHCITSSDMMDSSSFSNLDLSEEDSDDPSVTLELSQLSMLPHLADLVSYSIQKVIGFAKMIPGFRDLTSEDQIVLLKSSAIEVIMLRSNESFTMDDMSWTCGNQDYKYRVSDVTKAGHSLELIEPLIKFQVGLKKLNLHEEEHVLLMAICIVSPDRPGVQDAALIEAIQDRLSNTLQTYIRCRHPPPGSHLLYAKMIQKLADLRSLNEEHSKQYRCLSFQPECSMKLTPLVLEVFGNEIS
Peroxisome proliferator-activated receptor delta (Homo sapiens), sequence (Q03181 whole entry, looked up): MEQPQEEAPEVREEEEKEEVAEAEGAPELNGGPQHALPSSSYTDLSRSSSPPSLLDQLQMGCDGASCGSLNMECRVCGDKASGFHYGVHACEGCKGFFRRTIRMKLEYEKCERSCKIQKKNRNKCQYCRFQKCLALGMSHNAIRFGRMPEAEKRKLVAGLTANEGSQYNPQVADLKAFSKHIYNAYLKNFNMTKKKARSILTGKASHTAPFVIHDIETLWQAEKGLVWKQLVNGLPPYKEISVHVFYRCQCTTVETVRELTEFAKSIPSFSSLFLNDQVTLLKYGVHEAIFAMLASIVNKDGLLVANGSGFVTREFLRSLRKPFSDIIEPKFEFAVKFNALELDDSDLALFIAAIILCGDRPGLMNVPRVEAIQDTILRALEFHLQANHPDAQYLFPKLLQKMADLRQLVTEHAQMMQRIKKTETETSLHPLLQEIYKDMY
Peroxisome proliferator-activated receptor alpha (Homo sapiens), sequence (Q07869 whole entry, looked up): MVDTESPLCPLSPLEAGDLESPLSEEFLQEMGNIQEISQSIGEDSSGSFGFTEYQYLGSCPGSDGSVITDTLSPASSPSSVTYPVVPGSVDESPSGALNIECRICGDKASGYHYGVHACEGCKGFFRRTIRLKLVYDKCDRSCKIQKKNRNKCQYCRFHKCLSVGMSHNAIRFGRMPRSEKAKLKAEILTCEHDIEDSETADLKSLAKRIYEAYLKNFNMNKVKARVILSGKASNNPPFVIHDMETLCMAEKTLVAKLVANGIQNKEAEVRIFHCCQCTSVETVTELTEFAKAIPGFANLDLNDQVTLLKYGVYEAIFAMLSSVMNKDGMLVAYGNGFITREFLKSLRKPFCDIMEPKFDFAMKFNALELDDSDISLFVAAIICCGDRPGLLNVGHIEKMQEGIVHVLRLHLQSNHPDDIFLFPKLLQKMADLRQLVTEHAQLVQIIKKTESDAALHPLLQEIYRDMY

For the compound `C/C=C(\C)C(=O)OC1[C@@H]2C=C3C4CC(=O)OC(c5ccoc5)[C@]4(C)CCC3[C@@](C)(C2=O)C(C(O)C(=O)OC)C1(C)C` (some centres not stated), the Potency in [1] was 12.6 µM (active). Moreover, the Potency entry in experiment [2], in experiment [3], in [4] and in experiment [6] was “inactive” throughout. Besides, in experiment [5], the activity change, negative = inhibition is -1.19% (inactive). Further, the max response in experiment [5] (setting [28]) came out at 8.66%; in experiment [5] (setting [29]) it was 12.5%.

Consider `O=C(O)C1(O)C[C@H](O)C(O)[C@@H](O)C1` (some centres not stated), for which the Potency entry in experiment [1] and in experiment [6] was “inactive” each time. Further, in experiment [5], the activity change, negative = inhibition is -0.572% (inactive). Further, the max response in [5] (setting [28]) was -6.02%; in [5] (setting [29]), -7.19%. Further, in experiment [7], the compound was classed as inactive.

As to `CC1=CC(=O)[C@@H]2C[C@H]1C2(C)C`, the Potency result in experiment [1] and in experiment [6] was “inactive” each time. Besides, in [5], the activity change, negative = inhibition was 4.82% (inactive). The max response in experiment [5] (setting [28]) was -1.97%; in experiment [5] (setting [29]), -0.655%. Further, the compound was called inactive in [7].

For the compound `COc1c(Cl)ccc(Cl)c1C(=O)O`, the Potency entry in experiment [1], in experiment [3], in experiment [4], in experiment [6] and in experiment [21] was “inactive” in each case. The activity change, negative = inhibition in experiment [5] was 0.0476% (inactive). The max response in experiment [5] (setting [28]) was -8.45%; in experiment [5] (setting [29]) it was -7.42%; in [10] it was -7.82%; in experiment [16], -9.41%; in experiment [18], -0.329%; in experiment [19], 3.8% (inactive). Also, the max response was 0.109% (inactive) in experiment [23], -4.23% (inactive) in experiment [25] and -3.63% (inactive) in experiment [26]. Moreover, the compound was classed as inactive in experiment [8], in [9], in experiment [11], in [12], in [13] and in experiment [14]. Also, the compound was classed as inactive in [15], in experiment [17], in experiment [24] and in experiment [27]. Besides, the activity change % (negative = inhibition) in [20] is 5.53% (inactive). For the same compound, the activation in [22] is 1.18% (inactive).
